ALOX15 inhib – blocks human 15-lipoxygenase activity; 74,000 compounds, 1.4% hits; Potency, µM (highest dose often 57.1 µM), inactives show top-dose activity change, negative = inhibition, hits mostly inhibitors; purified 15hLO-1, xylenol orange hydroperoxide absorbance; P16050; also: % is scaled to controls: 0 for no effect and ±100 for the full control effect; nearly all actives have a fitted effect of over 55% in size
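Hydroperoxide formed from arachidonic acid (50 uM) by purified human 15hLO-1 (40 nM) oxidizes ferrous iron, and the ferric-xylenol orange complex is read at 573 versus 405 nm. Compounds were preincubated 15 min; reaction ran 6 min at room temperature.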
Casp7 inh – blocks human caspase-7 allosterically or competitively | P55210 | recombinant caspase-7, Ac-DEVD-AFC fluorescence rate | Potency, µM (series often up to 57.5 µM), inactives show at the top dose activity change, negative = inhibition, most hits filed as inhibitors | 75,000 compounds, 0.02% hits | AID 889; active = well fitted inhibition curve with a large enough effect in the main read-out, with a control signal flat, not every such curve was filed as active; inconclusive = small, poorly fitted or top-dose-only effect, or a change in a side signal; also: % of control where 0% means no effect
Caspase-1 inhib – blocks human caspase-1 allosterically or competitively; Caspase-1 enzyme, Ac-WEHD-AFC fluorogenic rate; P29466; AID 900; Potency, µM (titrated, usually from 57.5 µM), without a hit: at the top dose activity change, negative = inhibition, hits mostly inhibitors; 75,000 compounds, 0.03% hits;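 also: plate controls were vehicle for no effect and no substrate for full effect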
USP2a inhib – blocks human ubiquitin-specific protease USP2a. 60,000 compounds, 0.1% hits. Potency, µM (doses to about 38.3 µM), inactives show at the top dose activity change, negative = inhibition, hits mostly inhibitors. USP2a enzymatic assay, qHTS inhibition; also: nearly all actives have a fitted effect of over 60% in size
Target sequence (O75604 whole entry, looked up): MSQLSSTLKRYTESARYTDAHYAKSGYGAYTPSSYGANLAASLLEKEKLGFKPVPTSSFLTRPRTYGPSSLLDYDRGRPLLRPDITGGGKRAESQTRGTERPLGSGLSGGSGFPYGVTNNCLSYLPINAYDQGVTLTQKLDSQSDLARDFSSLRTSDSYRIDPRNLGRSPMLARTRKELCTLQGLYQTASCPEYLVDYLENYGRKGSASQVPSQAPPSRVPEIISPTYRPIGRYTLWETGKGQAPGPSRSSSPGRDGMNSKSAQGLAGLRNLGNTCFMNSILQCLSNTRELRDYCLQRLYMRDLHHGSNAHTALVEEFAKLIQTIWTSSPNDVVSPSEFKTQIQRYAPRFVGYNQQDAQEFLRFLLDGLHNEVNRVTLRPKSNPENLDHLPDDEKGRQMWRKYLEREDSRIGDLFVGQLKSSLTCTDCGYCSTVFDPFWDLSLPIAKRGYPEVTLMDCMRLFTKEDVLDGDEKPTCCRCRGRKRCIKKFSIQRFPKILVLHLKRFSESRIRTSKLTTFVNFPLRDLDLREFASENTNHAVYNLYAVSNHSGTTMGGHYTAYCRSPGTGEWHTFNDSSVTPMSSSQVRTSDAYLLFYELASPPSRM
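USP2 core (20 nM final) was preincubated with compound for 30 min at RT in 20 mM Tris-HCl pH 8.0, 2 mM CaCl2, 2 mM beta-mercaptoethanol; Ub-PLA2 (20 nM) plus NBD C6-HPC (20 uM) then added, fluorescence read after 2.5 h.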
15-hLO-2 inh – 15-hLO-2 (ALOX15B) enzyme inhibition. purified 15hLO-2, xylenol orange hydroperoxide absorbance. 110,000 compounds, 0.56% hits. O15296. Potency, µM (series often up to 57.1 µM), inactives show top-dose activity change, negative = inhibition, most hits filed as inhibitors. AID 881; also: % is scaled to controls: 0 for no effect and ±100 for the full control effect; nearly all actives have a fitted effect of over 60% in size
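Purified human 15hLO-2 (50 nM final) preincubated with compounds 15 min at room temperature in 25 mM Hepes pH 7.5, 0.01% Triton X-100, then 45 uM arachidonic acid added for 90 min; hydroperoxide detected via ferrous/xylenol orange, 573/405 nm absorbance ratio.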
* = called active by the depositor; ? = inconclusive; . = no result given; ! = a repeat was not active; [ ] = remark or other dose. Only a selection was taken, and hits are over-represented in it overall. Unless noted, calls follow the shape of the dose curve; as a rule, active = well fitted curve in the direction sought with a large enough effect; inconclusive = small, poorly fitted or top-dose-only effect, or another doubt; inactive = no such curve, though single readings can be large; an effect the other way counts as inactive or inconclusive. Potency is read from the fitted curve at half-maximal effect.

SMILES	ALOX15 inhib	Casp7 inh	Caspase-1 inhib	USP2a inhib	15-hLO-2 inh
O=C(NCCN1CCCCC1)c1ccc(-n2c(=O)c(=O)[nH]c3ccccc32)cc1	-5%	-2%	1%	.	.
COc1cc2c(cc1OC)-c1cc(NCc3ccccn3)nc(=O)n1CC2	13µM*	-14%	-2%	?	-13%
Cc1ccc(NC(=O)CN2C(=O)S/C(=C\c3cc(C)n(C)c3C)C2=O)cc1	.	.	.	.	16µM*
Cc1cc(C)n(-c2nc(Nc3ccccc3)nc(-n3nc(C)cc3C)n2)n1	51%	-2%	-6%	13µM*	61%
COc1ccc(CNc2ncncc2-c2ccccc2C(F)(F)F)c(OC)c1	?	-8%	-1%	28%	45%
Cn1c(=O)c(-c2ccc(F)cc2)nc2cnc(Nc3ccccc3)nc21	-2%	-14%	-11%	81%	12%
FC(F)(F)c1cc(-c2ccc3c(c2)OCO3)nc(NCc2ccco2)n1	20µM*	0%	3%	1%	3%
Cc1cc(=O)c2c(O)c3c(O)cc(O)c4c5c(O)cc(O)c6c(O)c7c(=O)cc(C)c8c1c2c(c34)c(c65)c78	.	.	.	.	2.5µM*
COc1ccc2c(c1)C(c1ccc(C)cc1)CC(=O)O2 (stereo not drawn)	.	.	.	.	-11%[0.0915 µM]
O=c1c(-c2cccs2)nc2cnc(N3CCOCC3)nc2n1-c1ccccc1	-12%	?	.	283%	-8%
COc1cc(/C=C(\C#N)C(=O)c2ccc(O)c(O)c2)cc(I)c1O	1µM*	1%	-1%	-26%	-22%
O=C1NCCCC2c3cc(O)c4ccccc4c3OC12N1CCCCC1 (stereo not drawn)	?	?	32µM*	34%	?
C=CCSC1=C(C#N)C(c2ccccc2Cl)CC(=O)N1 (stereo not drawn)	-9%	-2%	1%	-9%	-2%
Cc1ccc(-n2nc3c([n+]2[O-])CCc2c-3no[n+]2[O-])cc1	6%	0%	0%	2µM*	4%
COc1cc(CNCc2ccco2)ccc1OCc1ccccc1	.	.	.	.	8%
C=CC(C)(O)CC/C=C(\C)CCC=C(C)C (stereo not drawn)	13µM*	-1%	3%	2%	5%
COc1ccc(CCN(C)CCC[C@@](C#N)(c2cc(OC)c(OC)c(OC)c2)C(C)C)cc1OC	-3%	0%	-1%	17%	27%
CN1CCN(C(=O)CSc2nc(-c3cccs3)cc(-c3cccs3)c2C#N)CC1	16µM*	-9%	-7%	26%	21%
COCCn1c(=O)c(-c2cccc(C#N)c2)nc2cnc(N3CCNCC3)nc21	?	?	.	16%	0%
Cc1cnc(CNc2ncncc2-c2cccc(NS(C)(=O)=O)c2)cn1	-19%	-2%	0%	2%	-4%
CC(C)=CCC/C(C)=C/CO	7.9µM*!	2%[11.5 µM]	-1%[11.5 µM]	-14%	-2%[11.4 µM]
C[C@H](N)CCCC(C)(C)O	6%[25.6 µM]	2%[25.7 µM]	-3%[25.7 µM]	-3%[17.1 µM]	3%[25.6 µM]
CC(C)OC(=O)CN1C(=O)S/C(=C/c2ccc(N3CCCCC3)o2)C1=O	.	.	.	.	13µM*
Cc1cc(C)n2c(=S)[nH]nc2n1	?	0%	3%	-4%	6.3µM*
CC(C)(C)c1nn(-c2ccccc2)c2[nH]c(=O)c(CNCc3ccco3)cc12	6%	-7%	-4%	41%	39%
SMILES	ALOX15 inhib	Casp7 inh	Caspase-1 inhib	USP2a inhib	15-hLO-2 inh
CN(C)CCNC(=O)c1ccc(-n2c(=O)c(=O)[nH]c3ccccc32)cc1	0%	-1%	1%	.	.
O=C(CSc1nnc(Nc2ccccc2F)s1)NCc1ccco1	-29%	-18%	1%	6%	1%
Oc1c(Cl)cc(Cl)c2c1NCCC2	1.6µM*	1%	-4%	29%	5µM*
C[C@@H]1C[C@@H]2[C@H]3CCC4=CC(=O)C=C[C@]4(C)[C@]3(Cl)[C@@H](O)C[C@@]2(C)[C@@]1(O)C(=O)CO	-17%	1%	-1%	8%	10%
O=C(Oc1ccnc2cc(Cl)ccc12)N1CCCCCC1	-1%	1%	-2%	5%	11%
N[C@H](Cc1cc(I)c(Oc2cc(I)c(O)c(I)c2)c(I)c1)C(=O)O	-7%[25.6 µM]	-4%[25.7 µM]	-6%[25.7 µM]	22%[17.1 µM]	-14%[25.6 µM]
Cc1ccccc1Nc1nnc(SCC(=O)NC(=O)NCc2ccco2)s1	16µM*	-15%	-1%	17%	-12%
CC(=O)c1ccc(N(C)C)cc1	.	.	.	.	1%
COc1ccc(OC)c(NC2c3ncccc3C(=O)N2Cc2ccco2)c1 (stereo not drawn)	?	-1%	3%	-11%	-21%
Cc1ccc(/C=C2\SC(=S)N(CC(=O)Nc3ncc(Cc4ccccc4Cl)s3)C2=O)cc1	.	.	.	.	13µM*
Clc1ccc2c(N3CCCC3)ccnc2c1	20µM*	-16%	?	4%	8%
Cc1nn(-c2ccccc2)c2[nH]c(=O)c(CNc3ccc(N4CCOCC4)cc3)cc12	13µM*	-4%	-9%	21%	16µM*
CN1CCN([C@@H]2Cc3ccccc3Sc3ccc(Cl)cc32)CC1	-16%	-2%	0%	13%	43%
C=C(C)CSC1=C(C#N)C(c2ccccc2Cl)CC(=O)N1 (stereo not drawn)	16µM*	1%	0%	.	-22%
Cc1ccc2nc3nc4ccc[nH]c4cc3c2c1	-3%[11.4 µM]	-1%[11.5 µM]	-2%[11.5 µM]	.	.
COC(=O)C/C=C\[C@H](C)[C@@H](OC)c1ccccc1Br	3%[11.4 µM]	-1%[11.5 µM]	0%[11.5 µM]	.	.
CCOC(=O)c1c(C)oc2c1c1c(c3ccccc32)OCN(Cc2cccnc2)C1	2µM*	-18%	-17%	21%	15%
CC(=O)C(Sc1nc(N2CCOCC2)nc(N2CCOCC2)n1)C(=O)Nc1ccccc1 (stereo not drawn)	16µM*	-24%	-16%	30%	1%
CN1CCN(C(=O)CSc2nc(-c3ccncc3)ccc2C#N)CC1	.	.	.	.	-9%
COCCSc1ccccc1C(=O)Nc1nccs1	-10%	1%	0%	2%	?
CC(C)(C)CC(C)(C)c1ccc(O)c(Cc2ccc(Cl)cc2Cl)c1	-14%	-4%	?	10µM*	4%
COc1cc(N=c2ssnc2Cl)cc(OC)c1OC	3.2µM*	-1%	1%	13%	25µM*
CCOC(=O)/C(=C\Nc1ccccc1C(F)(F)F)Sc1ncc(C(F)(F)F)cc1Cl	.	.	.	.	4%
Cn1c(N)c(C(=O)NCc2ccccc2)sc1=S	13µM*	-4%	-6%	12%	-13%
COC(=O)c1ccc(CCc2cc(O)ccc2O)cc1	1.6µM*	3%[11.5 µM]	-1%[11.5 µM]	.	12%[11.4 µM]

Screening results from PubChem BioAssay.
